# Compound activity from PubChem.
# MCL1-BIM inh: MCL1-BIM-BH3 interaction inhibition (human). Q07820. GST-MCL1 / FITC-Bim-BH3 fluorescence polarization. inhibition, % at 10.9 µM. 0.68% of 320,000 active;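 active means inhibition above the mean inhibition of all tested compounds plus 3 SD, set per campaign, cut at about 40% in these data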;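 further: 0% = DMSO wells and 100% = unlabeled Bim-BH3 peptide control; higher means more loss of mP so more displacement of Bim peptide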
# Bcl-xL primary: blocks human Bcl-xL binding to Bim BH3 peptide; inhibition, % at 10.9 µM; Q07817; GST-Bcl-xL / FITC-Bim BH3 peptide fluorescence polarization; 0.7% of 320,000 active; AID 2129;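 active means inhibition above the mean of all tested compounds plus 3 SD, cutoff set per campaign, cut at about 30% in these data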;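 further: 0% = DMSO wells and 100% = unlabeled Bim-BH3 peptide competitor; inhibitors lower millipolarization by displacing the labeled peptide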
# Target sequence (Q07817 whole entry, looked up): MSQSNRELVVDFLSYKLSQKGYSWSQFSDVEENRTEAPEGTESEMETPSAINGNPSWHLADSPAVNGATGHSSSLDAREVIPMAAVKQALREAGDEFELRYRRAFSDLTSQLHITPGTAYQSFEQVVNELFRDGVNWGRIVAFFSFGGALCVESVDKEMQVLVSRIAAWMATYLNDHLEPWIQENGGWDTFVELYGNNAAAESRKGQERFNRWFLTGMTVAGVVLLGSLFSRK
# eLon inh: E. coli protease La inhibition; P0A9M0; purified E. coli Lon protease, fluorescence polarization; inhibition, % at 7.94 µM; 0.42% of 360,000 active; AID 602123; in the data active means inhibition above about 13%, passing the limit was not always enough;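 further: 0% = enzyme with probe and DMSO and 100% = no enzyme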
# EBV gp42 inh: EBV gp42 inhibition; Q1HVG2; Fluorescence polarization binding assay, mP read-out; inhibition, % (tested at 21.74 µM); 0.42% of 220,000 active; AID 1085; in the data active means inhibition above about 50%
# Target sequence (Q1HVG2 whole entry, looked up): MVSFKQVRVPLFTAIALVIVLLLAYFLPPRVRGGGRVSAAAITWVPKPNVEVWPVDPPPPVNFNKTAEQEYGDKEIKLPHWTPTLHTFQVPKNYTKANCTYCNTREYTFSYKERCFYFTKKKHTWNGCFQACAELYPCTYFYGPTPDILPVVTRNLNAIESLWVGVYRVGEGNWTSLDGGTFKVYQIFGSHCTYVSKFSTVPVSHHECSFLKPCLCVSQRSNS
# MEX-5 binding: C. elegans MEX-5 TCR-2 RNA binding activity; activity score (negative = inhibition of binding), % at 10 µM; Q9XUB2; MEX-5/FITC-TCR2 RNA binding, fluorescence polarization; stronger effect = lower value; 0.38% of 300,000 active;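 active means inhibition past about -25% in most replicates, and total fluorescence under double the plate's negative control median, limit read from the data; inconclusive means replicates evenly split on the limit, or fluorescence at least double controls; inactive means too little inhibition in most replicates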;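 further: 0% = DMSO and -100% = 5 µM competing unlabeled TCR2 RNA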
# GLD-1 RNA inh: GLD-1-TGE RNA interaction inhibition (C. elegans). Q17339. purified GLD-1 + fluorescein TGE RNA, fluorescence polarization. inhibition, % at 5.96 µM. 0.44% of 320,000 active;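 active means percent inhibition above a per-plate cutoff, the plate mean of test compounds plus 3 SD, cut at about 30% in these data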;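 further: 0% = DMSO wells with GLD-1 and probe and 100% = wells lacking GLD-1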
# Active calls of the source: *; u = inconclusive; x = no result shown; + = active, no number. Shown are actives, neighbours in structure and some others; about 1.5% of the full set was active somewhere.
SMILES,MCL1-BIM inh,Bcl-xL primary,eLon inh,EBV gp42 inh,MEX-5 binding,GLD-1 RNA inh
COc1ccc2cc(N=Cc3nc(-c4ccc(C)cc4)oc3O)cnc2c1,4,4,-2,-27,-47*,-2
COc1ccccc1/C=C1\SC(=S)N(CCC(=O)NC2=NCCS2)C1=O,10,4,-3,-72,-63*,2
O=C1NC(c2ccncc2)C(C(=O)c2cccs2)C(O)(C(F)(F)F)N1 (stereo not given),6,2,-3,-21,1,5
CCOC(=O)CSc1nc2c(sc3ccccc32)c(=O)n1CCCN1CCOCC1,0,4,3,-12,0,0
C[C@H](NC(=O)C1CC(=O)N(c2ccc3c(c2)OCCO3)C1)C(=O)NC1CCCC1 (stereo not given in full),-1,4,-10,x,-1,0
COc1ccc2c(C)cc(C)nc2n1,6,6,-7,-20,-1,-6
CC1(C)Cc2c(sc3nc[nH]c(=O)c23)CO1,5,1,7,-8,-1,-3
Cc1ccc(N=Nc2c(N)[nH]n3c(=O)cc(-c4ccccc4)nc23)cc1,18,13,-8,63*,-1,-10
CC1(OC(=O)C2CCCC2)C(=O)C=C2C=C(C3CC3)OC=C2C1=O (stereo not given),42*,50*,x,x,-12,44*
COc1ccc(C2C(C#N)=C(N)OC3=C2C(=O)CC(C)(C)C3)c([N+](=O)[O-])c1OC (stereo not given),6,7,-5,-6,-5,3
COCCn1c(SCC(=O)N2CCc3ccccc3C2)nc2ccccc2c1=O,-3,0,-4,-2,0,3
CCOC(=O)C1CCN(S(=O)(=O)c2ccc(Br)c(OCC)c2)CC1,5,7,-11,-30,0,4
CC(c1nccs1)N(C)c1nc2nonc2nc1NC1CC1 (stereo not given),37,33*,10,0,-8,28
O=C(N/N=C\c1cc([N+](=O)[O-])ccc1N1CCCC1)c1ccccn1,1,1,4,-11,-27*,-7
Cc1cc(/C=C2\SC(=S)N(C)C2=O)c(C)n1-c1cccc(O)c1,-30,-13,-49,25,-1,-32
COC(=O)C1=C(O)/C(=C\c2cc(C)n(-c3ccccc3F)c2C)N=C1C,29,29,1,13,-7,28
CC(C)Oc1ccc(NC(=O)CCC(=O)O)cc1,4,3,-14,78*,1,2
Cc1nc2c3ccccc3nc(NNC(=O)CCC(=O)N3CCCC(C)C3)n2n1 (stereo not given),1,-1,-11,x,-27*,2
Cc1ncc(CO)c(/C=N/NC(=O)c2cc(O)c(O)c(O)c2)c1O,x,x,x,-19,-39*,x
Cc1nc(N=Nc2ccc(O)cc2)n[nH]1,1,1,-7,-7,-29*,-4
Cc1ccc(C)c(N2CCN(C(=O)c3ccc(N4CCCC4=O)cc3)CC2)c1,9,130*,-8,x,-2,12
O=CNc1ccccc1Oc1ccccc1,-1,0,15,-18,-2,6
O=C(N/N=C/c1ccccc1O)NC12CC3CC(CC(C3)C1)C2,4,2,3,x,-1,5
O=c1c2c(ncn2C2CCCC2)n(Cc2ccccc2)c(=O)n1CCOc1ccccc1,4,-1,-10,-17,1,1
CC1(OC(=O)C2CCCC2)C(=O)C=C2C=C3CCCCN3C=C2C1=O (stereo not given),47*,32*,22,-12,-8,18
SMILES,MCL1-BIM inh,Bcl-xL primary,eLon inh,EBV gp42 inh,MEX-5 binding,GLD-1 RNA inh
N#C[C@@H]1[C@@H]2C(=O)N(c3ccc4c(c3)OCCO4)C(=O)[C@@H]2C2c3ccccc3C=CN21 (stereo not given in full),30,34*,x,10,-4,31*
CCN(c1ccc(N=Cc2c(O)n(Cc3ccc(OC)cc3)c(=O)c3ccccc23)cc1)C(C)C,x,x,-29,+,x,x
CC(C)(CCl)C(=O)Nc1ccc(OC(F)(F)F)cc1,5,2,-10,61*,3,6
O=Cc1ccc2ccc3cccnc3c2n1,10,6,7,x,-34*,3
Cc1c(N=C2N=C(NC(=O)NC(C)(C)C)c3ccccc32)c(=O)n(-c2ccccc2)n1C,5,2,-5,-8,-2,6
N#CC1CC(c2ccc([N+](=O)[O-])cc2)=NN1c1ccc([N+](=O)[O-])cc1 (stereo not given),-73,-38,-31,94*,-14,-19
O=C(O)CSc1cc(C(=O)c2ccccc2O)cn2c(=O)c3c4c(sc3nc12)CCCC4,x,x,0,69*,-10,x
O=C1CCc2cc(S(=O)(=O)N3CCN(c4cccc(Cl)c4)CC3)ccc2N1,-3,4,-12,-14,2,6
CCOC(=O)N1CCN(Cc2ccccc2Cl)CC1,-5,-2,-5,-14,x,87*
CC1Cc2ccccc2N1C(=O)CSc1ncc(-c2ccc(F)cc2)n1C (stereo not given),1,6,-11,-23,3,2
CN1C(=O)NC(c2cccc(F)c2)C2=C1CC(C)(C)CC2=O (stereo not given),4,36*,2,x,1,-7
Cc1cc(O)c2c(c1)C(=O)[C@@]13Oc4c5c(c(O)c6c(O)cc(C)cc46)C(=O)C[C@H](O)[C@H]5[C@@H]1[C@@H](O)CC(=O)C3=C2O,x,x,20*,x,x,x
C[n+]1cccc2ccc3c(c21)OC(N)=C(C#N)C3c1ccccc1 (stereo not given),-15,-10,10,-48,2,6
O=C(NNC(=O)c1cc(Cl)ccc1[N+](=O)[O-])c1csc(N2CCOCC2)n1,0,2,-16,x,-31*,6
Cc1ncc(CO)c(/C=N/NC(=O)c2cc(Br)ccc2O)c1O,20,5,-4,-16,-82*,0
O=C(COCc1ccccc1)N[C@@H](Cc1ccc(O)cc1)C(=O)O,5,2,3,-10,0,4
O=C(O)CC/C(=C\c1ccc(Cl)c([N+](=O)[O-])c1)c1nc2ccccc2s1,6,8,1,-11,2,-8
COc1cc(C(c2c(C(=O)O)[nH]c3ccccc23)c2c(C(=O)O)[nH]c3ccccc23)ccc1OCc1ccccc1,68*,3,1,x,u,0
CCOC(=O)C(=O)C1=CN(Cc2ccccc2)C=C(C#N)C1,47*,43*,7,x,1,25
Cc1ccc(-c2ccc(=O)n(CC(=O)NCCN3CCCCC3C)n2)cc1 (stereo not given),41*,34*,0,-12,-1,12
CCc1ccc(/C=C2\Oc3cc(OS(C)(=O)=O)ccc3C2=O)cc1,-2,-3,-11,-1,-1,2
COc1ccc(-c2nc(-c3ccccc3)nc(N3CCN(C)CC3)c2C#N)cc1,-2,4,0,12,-1,3
CN(C)c1ccc(C(=O)OCC(=O)NCCCc2ccccc2)cc1,-6,1,-1,x,1,0
CCOC(=O)c1ccc(N2C(=O)C3CC=CCC3C2=O)cc1 (stereo not given),-5,-3,6,1,-3,-6
